The supplement of paper PMC11732987, “Enantioselective OTUD7B fragment discovery through chemoproteomics screening and high-throughput optimisation” (Communications Chemistry, 2025)

Columns and labels:
Assay in all cases: log2 ratio of Biotin-Ahx-Ub-VS probe labelling (fragment/DMSO); higher = less target engagement (more negative = stronger competition), active = hit call of the paper (q ≤ 0.05, log2 ratio ≤ -1)
Details in all cases: compound concentration: 200 uM; treatment time: 3 h
USP34 = USP34 (UniProt Q70CQ2)
USP34, sequence (Q70CQ2 whole entry, the tested form may be a part): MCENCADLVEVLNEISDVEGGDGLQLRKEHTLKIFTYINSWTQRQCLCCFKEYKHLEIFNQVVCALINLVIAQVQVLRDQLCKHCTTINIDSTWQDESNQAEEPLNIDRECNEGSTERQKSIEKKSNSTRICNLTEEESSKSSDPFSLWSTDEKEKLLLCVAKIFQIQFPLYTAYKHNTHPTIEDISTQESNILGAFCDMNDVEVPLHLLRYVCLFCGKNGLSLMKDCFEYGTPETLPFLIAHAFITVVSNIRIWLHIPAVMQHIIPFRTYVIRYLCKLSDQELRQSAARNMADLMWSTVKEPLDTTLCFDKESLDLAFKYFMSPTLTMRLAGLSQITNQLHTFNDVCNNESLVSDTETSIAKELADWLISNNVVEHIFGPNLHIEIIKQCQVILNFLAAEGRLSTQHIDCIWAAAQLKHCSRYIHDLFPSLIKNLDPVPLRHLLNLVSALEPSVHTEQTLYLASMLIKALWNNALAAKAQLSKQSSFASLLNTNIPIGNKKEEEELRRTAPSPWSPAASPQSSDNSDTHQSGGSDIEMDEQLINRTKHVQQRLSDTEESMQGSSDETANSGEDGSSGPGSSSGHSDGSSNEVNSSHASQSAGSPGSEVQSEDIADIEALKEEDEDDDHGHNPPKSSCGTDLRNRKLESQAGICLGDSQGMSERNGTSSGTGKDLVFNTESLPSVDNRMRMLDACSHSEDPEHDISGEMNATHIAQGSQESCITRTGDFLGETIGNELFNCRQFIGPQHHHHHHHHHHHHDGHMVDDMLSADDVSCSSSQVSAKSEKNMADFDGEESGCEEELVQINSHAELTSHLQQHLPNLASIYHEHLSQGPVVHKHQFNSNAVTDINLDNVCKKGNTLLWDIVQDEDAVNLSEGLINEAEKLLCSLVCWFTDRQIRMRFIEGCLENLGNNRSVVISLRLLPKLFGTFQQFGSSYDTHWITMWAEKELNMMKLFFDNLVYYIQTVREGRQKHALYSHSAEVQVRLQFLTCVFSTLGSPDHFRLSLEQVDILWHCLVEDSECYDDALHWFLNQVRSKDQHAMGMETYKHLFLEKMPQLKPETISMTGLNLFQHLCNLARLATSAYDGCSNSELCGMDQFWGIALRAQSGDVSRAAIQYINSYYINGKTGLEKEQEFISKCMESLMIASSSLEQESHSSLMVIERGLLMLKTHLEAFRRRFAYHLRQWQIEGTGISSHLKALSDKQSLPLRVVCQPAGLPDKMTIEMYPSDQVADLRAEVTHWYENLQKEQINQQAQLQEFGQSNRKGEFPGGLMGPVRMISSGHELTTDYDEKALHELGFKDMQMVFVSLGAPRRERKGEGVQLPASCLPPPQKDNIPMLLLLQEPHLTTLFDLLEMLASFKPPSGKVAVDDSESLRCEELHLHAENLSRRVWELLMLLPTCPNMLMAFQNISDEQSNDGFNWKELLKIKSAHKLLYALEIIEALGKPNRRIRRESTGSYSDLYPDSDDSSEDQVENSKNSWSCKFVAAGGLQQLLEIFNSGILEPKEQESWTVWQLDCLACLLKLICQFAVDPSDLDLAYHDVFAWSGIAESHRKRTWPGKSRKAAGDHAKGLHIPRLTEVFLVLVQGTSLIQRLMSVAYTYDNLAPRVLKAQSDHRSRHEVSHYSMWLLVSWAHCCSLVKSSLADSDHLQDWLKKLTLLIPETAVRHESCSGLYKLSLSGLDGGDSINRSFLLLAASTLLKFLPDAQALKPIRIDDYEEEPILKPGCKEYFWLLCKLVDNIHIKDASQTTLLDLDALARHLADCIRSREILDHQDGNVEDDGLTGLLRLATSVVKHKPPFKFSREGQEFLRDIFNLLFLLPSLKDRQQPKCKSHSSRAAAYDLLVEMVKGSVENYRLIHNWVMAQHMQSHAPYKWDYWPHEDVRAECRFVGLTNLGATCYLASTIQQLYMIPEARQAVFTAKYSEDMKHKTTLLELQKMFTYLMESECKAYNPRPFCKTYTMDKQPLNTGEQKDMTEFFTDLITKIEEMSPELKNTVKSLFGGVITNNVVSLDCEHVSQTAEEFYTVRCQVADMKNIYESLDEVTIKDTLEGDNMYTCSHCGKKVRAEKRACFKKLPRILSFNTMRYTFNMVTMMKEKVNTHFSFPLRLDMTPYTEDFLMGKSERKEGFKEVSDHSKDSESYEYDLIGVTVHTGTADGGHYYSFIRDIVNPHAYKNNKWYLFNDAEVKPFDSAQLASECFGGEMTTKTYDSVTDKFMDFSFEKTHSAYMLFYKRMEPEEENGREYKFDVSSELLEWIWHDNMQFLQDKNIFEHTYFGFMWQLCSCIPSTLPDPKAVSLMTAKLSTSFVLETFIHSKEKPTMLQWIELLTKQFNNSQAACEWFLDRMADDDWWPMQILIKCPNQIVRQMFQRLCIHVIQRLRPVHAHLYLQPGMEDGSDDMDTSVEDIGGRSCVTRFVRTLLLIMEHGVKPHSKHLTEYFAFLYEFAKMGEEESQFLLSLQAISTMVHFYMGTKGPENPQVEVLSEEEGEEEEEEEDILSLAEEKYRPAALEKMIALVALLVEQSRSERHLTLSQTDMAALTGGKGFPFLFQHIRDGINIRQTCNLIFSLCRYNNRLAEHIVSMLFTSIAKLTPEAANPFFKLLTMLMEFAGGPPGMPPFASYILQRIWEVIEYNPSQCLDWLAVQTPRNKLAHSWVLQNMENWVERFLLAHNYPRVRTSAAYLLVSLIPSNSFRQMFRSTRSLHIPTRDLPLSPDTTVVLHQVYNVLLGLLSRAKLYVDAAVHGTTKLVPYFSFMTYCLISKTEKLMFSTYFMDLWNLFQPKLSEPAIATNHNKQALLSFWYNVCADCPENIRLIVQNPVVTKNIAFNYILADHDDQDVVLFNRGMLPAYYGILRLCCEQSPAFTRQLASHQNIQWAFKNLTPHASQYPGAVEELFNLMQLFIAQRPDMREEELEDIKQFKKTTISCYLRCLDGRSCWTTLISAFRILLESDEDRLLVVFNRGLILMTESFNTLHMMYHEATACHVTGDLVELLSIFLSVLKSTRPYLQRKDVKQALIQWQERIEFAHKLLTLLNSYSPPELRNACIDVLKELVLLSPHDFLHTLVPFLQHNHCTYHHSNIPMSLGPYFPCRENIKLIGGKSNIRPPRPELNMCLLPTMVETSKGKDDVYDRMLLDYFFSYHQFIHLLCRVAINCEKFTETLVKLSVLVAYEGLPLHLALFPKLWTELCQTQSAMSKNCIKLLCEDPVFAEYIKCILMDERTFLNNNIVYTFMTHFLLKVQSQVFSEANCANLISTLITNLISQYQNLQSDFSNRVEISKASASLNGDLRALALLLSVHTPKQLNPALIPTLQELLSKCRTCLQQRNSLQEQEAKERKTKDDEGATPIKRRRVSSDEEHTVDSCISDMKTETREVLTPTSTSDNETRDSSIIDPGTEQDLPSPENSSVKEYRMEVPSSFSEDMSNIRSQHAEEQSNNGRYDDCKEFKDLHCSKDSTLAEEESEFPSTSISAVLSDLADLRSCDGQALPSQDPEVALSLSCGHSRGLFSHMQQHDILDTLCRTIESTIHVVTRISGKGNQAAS
Summary of the method: (§1)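 Labelled DUBs were enriched with NeutrAvidin, digested with LysC and trypsin, and run by diaPASEF LC-MS/MS. The labelling used Biotin-Ahx-Ub-VS at 0.5 µM final for 1 h on HEK293T lysate (495 µg per sample) previously treated in triplicate with fragment at 200 µM or vehicle for 3 h. Values are average log2 fragment/vehicle ratios by unpaired t-test on global-median-normalised Spectronaut quantities of proteins with ≥2 unique peptides.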

USP36 = biological target: T1, USP36 (UniProt Q9P275)
T1 sequence (whole entry): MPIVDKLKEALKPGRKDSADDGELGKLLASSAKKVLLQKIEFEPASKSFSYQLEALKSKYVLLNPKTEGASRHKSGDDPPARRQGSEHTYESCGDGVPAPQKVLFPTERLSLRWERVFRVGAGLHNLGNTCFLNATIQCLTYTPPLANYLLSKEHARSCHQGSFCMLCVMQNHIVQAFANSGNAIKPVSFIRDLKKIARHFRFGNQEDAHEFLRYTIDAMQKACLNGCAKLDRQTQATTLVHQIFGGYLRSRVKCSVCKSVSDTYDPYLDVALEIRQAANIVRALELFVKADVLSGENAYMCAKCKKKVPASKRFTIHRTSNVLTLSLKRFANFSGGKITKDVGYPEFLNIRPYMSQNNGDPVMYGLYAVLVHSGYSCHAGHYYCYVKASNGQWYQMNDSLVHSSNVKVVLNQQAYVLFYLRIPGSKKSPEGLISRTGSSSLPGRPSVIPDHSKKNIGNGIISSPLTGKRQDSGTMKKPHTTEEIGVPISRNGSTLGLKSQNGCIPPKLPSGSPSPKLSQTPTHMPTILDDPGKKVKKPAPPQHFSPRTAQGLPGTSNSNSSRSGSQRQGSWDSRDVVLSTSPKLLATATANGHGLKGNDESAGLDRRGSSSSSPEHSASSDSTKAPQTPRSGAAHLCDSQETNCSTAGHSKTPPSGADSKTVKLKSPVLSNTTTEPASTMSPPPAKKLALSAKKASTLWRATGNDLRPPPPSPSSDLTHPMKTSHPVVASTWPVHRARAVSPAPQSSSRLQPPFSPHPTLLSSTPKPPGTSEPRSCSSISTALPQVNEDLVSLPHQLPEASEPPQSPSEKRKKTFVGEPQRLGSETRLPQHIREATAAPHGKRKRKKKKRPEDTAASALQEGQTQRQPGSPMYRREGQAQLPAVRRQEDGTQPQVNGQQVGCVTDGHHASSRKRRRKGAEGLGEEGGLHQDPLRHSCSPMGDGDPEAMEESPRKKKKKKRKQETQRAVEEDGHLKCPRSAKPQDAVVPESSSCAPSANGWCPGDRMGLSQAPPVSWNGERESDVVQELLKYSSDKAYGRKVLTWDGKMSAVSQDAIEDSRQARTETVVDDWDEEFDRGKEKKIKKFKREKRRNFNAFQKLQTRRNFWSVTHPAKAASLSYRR
Summary of the method: as §1

USP38 = biological target: T2, USP38 (UniProt Q8NB14)
T2 sequence (whole entry): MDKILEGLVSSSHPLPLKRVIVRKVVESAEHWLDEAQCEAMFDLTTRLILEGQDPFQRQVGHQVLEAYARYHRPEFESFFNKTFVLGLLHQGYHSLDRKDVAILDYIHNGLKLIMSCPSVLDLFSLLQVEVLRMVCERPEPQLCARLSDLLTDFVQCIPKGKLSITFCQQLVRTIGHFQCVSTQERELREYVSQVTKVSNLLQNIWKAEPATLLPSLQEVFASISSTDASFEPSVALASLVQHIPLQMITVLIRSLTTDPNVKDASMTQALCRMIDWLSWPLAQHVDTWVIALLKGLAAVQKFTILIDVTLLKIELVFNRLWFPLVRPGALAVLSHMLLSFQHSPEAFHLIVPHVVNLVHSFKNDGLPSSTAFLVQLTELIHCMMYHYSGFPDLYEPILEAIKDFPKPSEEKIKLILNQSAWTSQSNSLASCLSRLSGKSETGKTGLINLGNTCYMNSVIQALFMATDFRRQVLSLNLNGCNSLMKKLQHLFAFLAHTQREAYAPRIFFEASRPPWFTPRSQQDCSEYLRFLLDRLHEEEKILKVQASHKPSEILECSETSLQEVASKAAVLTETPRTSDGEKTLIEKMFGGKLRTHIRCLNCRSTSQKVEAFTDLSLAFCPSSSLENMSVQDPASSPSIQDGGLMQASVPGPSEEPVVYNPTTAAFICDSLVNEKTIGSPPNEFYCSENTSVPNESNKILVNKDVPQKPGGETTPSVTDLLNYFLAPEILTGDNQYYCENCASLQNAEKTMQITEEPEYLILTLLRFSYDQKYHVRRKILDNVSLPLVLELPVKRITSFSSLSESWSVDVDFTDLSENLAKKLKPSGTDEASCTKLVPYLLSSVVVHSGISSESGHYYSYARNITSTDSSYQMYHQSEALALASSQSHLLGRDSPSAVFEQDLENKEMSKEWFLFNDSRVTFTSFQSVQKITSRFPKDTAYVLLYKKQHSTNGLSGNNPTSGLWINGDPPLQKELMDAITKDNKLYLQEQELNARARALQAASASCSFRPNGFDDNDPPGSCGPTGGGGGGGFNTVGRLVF
Summary of the method: as §1

USP39 = biological target: T3, USP39 (UniProt Q53GS9)
T3 sequence (whole entry): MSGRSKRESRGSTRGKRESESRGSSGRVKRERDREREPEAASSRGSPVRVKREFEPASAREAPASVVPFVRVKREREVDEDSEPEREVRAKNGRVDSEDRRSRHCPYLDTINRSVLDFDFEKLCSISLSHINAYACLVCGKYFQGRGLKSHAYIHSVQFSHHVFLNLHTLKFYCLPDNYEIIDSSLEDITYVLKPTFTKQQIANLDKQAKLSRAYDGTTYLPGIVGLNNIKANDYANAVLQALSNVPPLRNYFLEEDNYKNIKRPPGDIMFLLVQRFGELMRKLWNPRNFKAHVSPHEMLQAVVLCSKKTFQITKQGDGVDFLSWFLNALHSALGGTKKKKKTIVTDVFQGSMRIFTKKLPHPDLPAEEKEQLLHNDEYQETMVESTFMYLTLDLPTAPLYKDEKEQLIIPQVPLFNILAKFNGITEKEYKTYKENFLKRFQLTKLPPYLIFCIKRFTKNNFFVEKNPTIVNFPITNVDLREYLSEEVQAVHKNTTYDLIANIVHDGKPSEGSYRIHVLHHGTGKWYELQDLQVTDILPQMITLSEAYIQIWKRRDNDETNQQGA
Summary of the method: as §1

USP4 = biological target: T4, USP4 (UniProt Q13107)
T4 sequence (whole entry): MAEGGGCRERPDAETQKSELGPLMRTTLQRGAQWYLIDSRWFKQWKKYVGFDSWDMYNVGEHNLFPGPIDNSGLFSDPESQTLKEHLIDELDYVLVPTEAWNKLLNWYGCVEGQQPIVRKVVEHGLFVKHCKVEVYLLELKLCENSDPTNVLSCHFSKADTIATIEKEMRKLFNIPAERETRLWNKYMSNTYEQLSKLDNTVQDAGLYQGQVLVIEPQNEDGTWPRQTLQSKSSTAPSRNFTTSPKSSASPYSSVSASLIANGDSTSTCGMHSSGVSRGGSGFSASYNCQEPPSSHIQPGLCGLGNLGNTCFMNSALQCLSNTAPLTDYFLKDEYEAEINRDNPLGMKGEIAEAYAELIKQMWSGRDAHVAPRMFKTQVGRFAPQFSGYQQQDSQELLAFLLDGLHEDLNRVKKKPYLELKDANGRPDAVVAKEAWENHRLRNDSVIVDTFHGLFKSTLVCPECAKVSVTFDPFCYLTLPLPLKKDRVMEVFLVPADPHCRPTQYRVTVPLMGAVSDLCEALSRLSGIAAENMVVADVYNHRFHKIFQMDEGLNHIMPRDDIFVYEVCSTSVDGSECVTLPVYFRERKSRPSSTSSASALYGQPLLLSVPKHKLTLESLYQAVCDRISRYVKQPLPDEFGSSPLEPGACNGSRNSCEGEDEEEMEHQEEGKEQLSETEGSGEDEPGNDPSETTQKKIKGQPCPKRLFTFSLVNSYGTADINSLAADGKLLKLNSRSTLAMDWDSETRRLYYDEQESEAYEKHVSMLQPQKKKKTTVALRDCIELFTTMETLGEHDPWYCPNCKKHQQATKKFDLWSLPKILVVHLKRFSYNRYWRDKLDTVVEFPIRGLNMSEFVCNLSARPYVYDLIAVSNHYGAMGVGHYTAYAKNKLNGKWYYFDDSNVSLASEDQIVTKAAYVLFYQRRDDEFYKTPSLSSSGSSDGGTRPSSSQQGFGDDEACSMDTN
Summary of the method: as §1

Measured: log2 ratio of Biotin-Ahx-Ub-VS probe labelling

NC(=O)C1CCCN(C(=O)CCl)C1 (stereo not given)
inactive: USP34 -0.00128 | USP36 0.0237 | USP38 -0.242 | USP39 -0.334 | USP4 -0.0203
